In the library only some 7.4% were active in any assay of this set; here they are far more common.
HEK293 cAMP ctrl: qHTS Assay for Agonists of the Thyroid Stimulating Hormone Receptor: Activators of Intracellular cAMP Concentrations in Parental HEK 293 | parental HEK293 CNG cAMP sensor, membrane potential fluorescence | Potency, µM (highest dose often 57.1 µM), for inactives: at the highest dose activation, actives largely listed as activators | hit rate 2.5% among 73,000; also: % of control where 0% means no effect; nearly all actives have a fitted effect of over 55% in size
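Counterscreen for endogenous-receptor signalling: CNG-channel HEK 293 cells report cAMP rise by membrane depolarization. After 60 min dye equilibration with 100 uM RO 20-1724, compounds incubated 30 min before bottom-read fluorescence at 590 nm.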
Tau fil binding: qHTS Assay for Tau Filament Binding; Microtubule-associated protein tau (Homo sapiens), P10636; recombinant tau filaments, thioflavin S fluorescence, 15 h; filaments grown with octadecylsulfate alongside compound; Potency, µM (top dose mostly 57.1 µM), for inactives: at the top dose activity change, negative = inhibition; hit rate 2% among 71,000; AID 596, 2007;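 also: % is scaled to controls: 0 for no effect and ±100 for the full control effect; actives lower thioflavin S fluorescence by blocking filaments or displacing dye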
Target sequence (P10636 whole entry, looked up): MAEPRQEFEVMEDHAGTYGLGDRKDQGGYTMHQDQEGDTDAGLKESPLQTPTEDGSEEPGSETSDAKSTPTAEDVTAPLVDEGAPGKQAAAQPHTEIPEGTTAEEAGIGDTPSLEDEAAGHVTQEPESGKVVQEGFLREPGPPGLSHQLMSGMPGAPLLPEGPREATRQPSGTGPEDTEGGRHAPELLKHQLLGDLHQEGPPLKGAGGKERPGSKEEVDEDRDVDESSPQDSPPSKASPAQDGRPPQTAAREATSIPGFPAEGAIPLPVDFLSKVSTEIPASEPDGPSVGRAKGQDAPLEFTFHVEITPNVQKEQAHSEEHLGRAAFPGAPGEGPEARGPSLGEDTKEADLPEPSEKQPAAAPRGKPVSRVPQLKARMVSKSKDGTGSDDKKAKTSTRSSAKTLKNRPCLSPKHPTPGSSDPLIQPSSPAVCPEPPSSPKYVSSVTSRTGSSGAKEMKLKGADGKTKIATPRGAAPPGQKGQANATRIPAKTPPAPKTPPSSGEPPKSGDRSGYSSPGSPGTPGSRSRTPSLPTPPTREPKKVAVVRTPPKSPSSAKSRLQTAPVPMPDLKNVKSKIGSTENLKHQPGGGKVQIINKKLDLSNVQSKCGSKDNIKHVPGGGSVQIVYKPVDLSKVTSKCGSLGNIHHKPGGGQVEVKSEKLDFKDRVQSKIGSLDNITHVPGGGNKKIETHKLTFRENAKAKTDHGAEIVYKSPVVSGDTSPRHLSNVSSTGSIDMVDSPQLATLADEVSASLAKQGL
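His-tagged recombinant human tau (exons 2, 3 and 10 included), 1 uM, was induced to fibrillize by 30 uM sodium octadecylsulfate with compound present. After 15 h at 37 C, thioflavine S fluorescence (ex 450, em 510 nm) was read.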
CRE Fsk mod: Cell signaling CRE-BLA (Fsk stim). CHO CRE-bla reporter (cAMP response element driving beta-lactamase), forskolin EC10, beta-lactamase ratio. Potency, µM (doses to about 38.2 µM), inactives show at the highest dose activity change, negative = inhibition, hits mostly activators. hit rate 2.5% among 71,000; active = well fitted activation curve with a large enough effect in the signal ratio, with a control signal flat, not every such curve was filed as active; inconclusive = small, poorly fitted or top-dose-only effect, or effect the other way, or a change in a side signal; the % refers to the signal ratio; also: % of control where 0% means no effect
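qHTS titration format; CRE-bla CHO reporter; stimulus EC10 NKH 477, a water-soluble forskolin. Read: CCF4 460/530 nm ratio. Potency expressed as AC50 for activators or inhibitors.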
ERK AVP inh: qHTS Assay for Inhibitors of the ERK Signaling Pathway using a Homogeneous Screening Assay | hit rate 0.99% among 72,000 | HEK293-V1b, vasopressin-stimulated pERK AlphaScreen | Potency, µM (top dose mostly 57.5 µM), inactives show at the top dose activity, negative = inhibition, hits mostly inhibitors; also: % is scaled to controls: 0 for no effect and ±100 for the full control effect; nearly all actives have a fitted effect of over 55% in size
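HEK293 cells stably expressing V1b receptor, seeded overnight in 1% FBS, were treated with compounds for 30 min at 37C, then stimulated 5 min with 25 nM vasopressin; phospho-ERK read by AlphaScreen SureFire after lysis.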
TSHR agonist: qHTS Assay for Agonists of the Thyroid Stimulating Hormone Receptor. HEK293-CNG-TSHR cells (CNG channel as cAMP sensor), membrane potential dye, cAMP. Potency, µM (top dose mostly 57.1 µM), without a hit: at the highest dose activation, usual class: activators. hit rate 0.48% among 73,000. AID 926, 2007; active = well fitted activation curve with a large enough effect in the main read-out, with a control signal flat, not every such curve was filed as active; inconclusive = small, poorly fitted or top-dose-only effect, or a change in a side signal; inactive = no such curve, though single readings can be large or run the other way; % of control where 0% means no effect;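 also: the control signal comes from parental cells without the receptor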
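HEK 293 cells stably expressing TSHR and a modified CNG channel, with CNG-only parental cells as counterscreen, were preloaded 60 min at room temperature with membrane potential dye containing 100 uM RO 20-1724. Compound exposure was 30 min, and depolarization was read as fluorescence at 590 nm.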
* = called active by the depositor; i = inactive; ? = inconclusive; nt = no result given; [ ] = another dose, or the depositor's remark. Unless noted, calls follow the shape of the dose curve; as a rule, active = well fitted curve in the direction sought with a large enough effect; inconclusive = small, poorly fitted or top-dose-only effect, or another doubt; inactive = no such curve, though single readings can be large; an effect the other way counts as inactive or inconclusive. Potency is read from the fitted curve at half-maximal effect.

SMILES	HEK293 cAMP ctrl	Tau fil binding	CRE Fsk mod	ERK AVP inh	TSHR agonist
c1coc(CN=C2NC(=NCc3ccco3)c3ccccc32)c1	-12.2%	10µM*	-12.4%	-9.4%	-12.2%
COc1ccc2[nH]c3nc(SCc4nnc(-c5ccc(C)cc5)o4)nnc3c2c1	9.0%	?	1µM*	-9.1%	12.6%
CCOC(=O)c1oc2ccccc2c1NC(=O)c1cc(OC)cc(OC)c1	?	37.5%	10µM*	-7.5%	?
Cc1nc2oc3c(NCc4ccccn4)ncnc3c2c2c1COC(C)(C)C2	6.5%	33.8%	?	25.1µM*	-4.2%
CCNc1ncc2nc(-c3ccc(OC)cc3)c(=O)n(CCOC)c2n1	13.7%	38.5%	?	-2.8%	-1.0%
N=C(N)SCCCN	-3.0%[11.4 µM]	4.2%[11.4 µM]	-7.1%[7.6 µM]	2.4%[11.5 µM]	6.0%[11.4 µM]
CN(C)c1ncc2nc(-c3ccccc3)c(=O)n(CCC#N)c2n1	12.1%	326.6%	2.51µM*	-27.9%	2.9%
CCn1c(SCC(=O)N2CCCC2)nc2c1c(=O)n(C)c(=O)n2C	1.1%	6.1%	?	20µM*	-1.4%
Cc1ccc(C)c(Cn2nnc3c(=O)[nH]c(C4CCCN(C(=O)C5CCCCC5)C4)nc32)c1 (configuration not stated)	20µM*	44.6%	?	19.4%	?
CNC(=O)Oc1ccc2c(c1)C1(C)CCN(C)C1N2C (configuration not stated)	nt	nt	nt	13.0%	nt
Cc1cccc(Cc2c(C)nc3c(C(=O)NCc4ccco4)cnn3c2C)c1	?	32.5%	10.8%	-6.3%	?
Cc1occc1-c1nnc(SCC(=O)NCCc2ccccc2)n1Cc1ccccc1	20µM*	4.9%	-6.3%	-22.2%	?
CN(C)c1ncc2nc(-c3ccc(F)cc3)c(=O)n(CCc3ccccc3)c2n1	?	10.3%	?	4.8%	?
CC(=O)Nc1ccc(O)cc1	i	?	-4.3%	-10.6%	nt
Cn1c2ccccc2c2ncn(CCC3=CCCCC3)c(=O)c21	?	9.7%	?	-13.1%	?
C=CCn1c(SCc2nc(N)nc(N(C)C)n2)nnc1-c1cccnc1	3.6%	8.0%	5.4%	-22.2%	-1.1%[11.4 µM]
O=c1cc(CSc2nc3cc(Cl)ccc3o2)nc2sccn12	3.8%	1.7%	?	-9.9%	6.7%
CCCC(c1nnnn1C1CCCC1)N1CCN(c2ccccc2F)CC1 (configuration not stated)	5.01µM*	-4.8%	-5.2%	16.8%	?
O=C(NCc1ccc2c(c1)OCO2)C(c1ccco1)N(C(=O)c1csnn1)c1ccccc1 (configuration not stated)	7.0%	-5.1%	?	-1.4%	3.16µM*
O=C1CN2CCN(CC2)CC(=O)Nc2ccc(cc2)S(=O)(=O)c2ccc(cc2)NC(=O)CN2CCN(CC2)CC(=O)Nc2ccc(cc2)S(=O)(=O)c2ccc(cc2)N1	2.4%[11.4 µM]	68.9%[11.4 µM]	1.4%[7.6 µM]	10.2%[11.5 µM]	6.0%[11.4 µM]
NC(=O)c1ncn([C@@H]2O[C@@H](CO)[C@@H](O)[C@H]2O)c1O	?	-2.5%	1.6%	0.1%	?
CCC(=O)Nc1sc2c(c1C(N)=O)CCC2	0.3%	-10.7%	17.4%	?	14.3%
N[C@H](CCCC(=O)O)C(=O)O	-3.1%	-7.7%	-5.0%	3.9%	nt
O=C(O)c1c(-c2c3ccc(=O)cc-3oc3cc(O)ccc23)cc2ccccc2c1-c1ccccc1	-6.3%[11.4 µM]	17.8%[11.4 µM]	8.5%[7.6 µM]	-3.1%[11.5 µM]	-2.9%[11.4 µM]
CC(C)=CCC/C(C)=C/CO/N=C1/C[C@@H](O)[C@@H](O)[C@@H]2[C@@H]3C(=O)N(C4CCCCC4)C(=O)[C@H]3CC[C@H]12	7.8%[11.4 µM]	nt	nt	24.2%[11.5 µM]	-5.8%[11.4 µM]
O=C(c1ccco1)c1nnn(Cc2ccccc2)c1-c1ccccc1	31.6µM*	-29.8%	?	21.1%	?
N#Cc1c(NC(=O)C(F)(F)F)sc2c3c(=O)c4ccccc4c(=O)c=3oc3ccccc3c12	-6.1%[11.4 µM]	3.98µM*	?	-1.1%[11.5 µM]	0.0%[11.4 µM]
Cc1c(N=C=O)cccc1N=C=O	9.9%	90.8%	-9.7%	11.7%	3.0%
Cc1n[nH]c(C)c1N1C(=O)c2cccc3cc(Br)cc(c23)C1=O	-11.9%	15.8µM*	22.6%	?	-19.5%

Source: PubChem
